High-throughput results (PubChem)
DRV1 agonist = GPR32 (DRV1) agonism, beta-arrestin recruitment; CHO-K1 GPR32 beta-arrestin PathHunter luminescence, 90 min; zero percent set by DMSO-only wells; hit rate 2.5% among 48,000; activation, % at 76.9 µM; O75388;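 active means activation of at least 60% and not above a set upper limit, about 1 call in 100 departs from these limits; inconclusive means activation of 40% to 60%, or above that upper limit; inactive means activation under 40%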; further: 0% is about no effect
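Step 1: seed CHO-K1 GPR32 beta-arrestin cells, 2,500/well, overnight at 37 °C. Step 2: add compounds, 90 min at 37 °C. Step 3: detection reagent, 1 h ambient, then luminescence.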
GALK inh = inhibitors of human galactokinase (GALK). P51570. recombinant GALK, Kinase-Glo ATP luminescence, 1 h. Potency, µM (top dose mostly 57.5 µM), for inactives: top-dose activity, negative = inhibition, most hits filed as inhibitors. 44,000 tested, under 10 active. AID 1347072;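 further: plate controls were full GALK reaction for no effect and reaction lacking GALK for full effect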
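5 nM GALK with 35 µM ATP and 100 µM galactose in HEPES pH 8.0, MgCl2, NaCl, DTT, BSA; 1 h RT reaction, remaining ATP detected by Kinase-Glo Plus luminescence after 10 min; qHTS concentration series.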
TSG101-PTAP inh = inhibitors of HIV-1 PTAP binding to human TSG101, validation | 44,000 tested, under 10 active | Potency, µM (highest dose often 115 µM), hits mostly inhibitors | Fluorescence polarization, FITC-PTAP peptide/Tsg101, 20 min | Q99816; further: potency means the concentration at half of the fitted maximal effect; 0% is about no effect
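Fluorescence polarization: Tsg101 binding domain (10 uM final) in 10 mM HEPES pH 7.5, 0.15 M NaCl, 0.01% Tween 20, 3 mM EDTA, 0.1 mM TCEP; compounds pinned; FITC-PTAP peptide 50 nM final; 20 min, r.t.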
FH mod = Identification of activators of human fumarate hydratase by quantitative high-throughput screening; hit rate 0.22% among 54,000; AID 1347055, 2019; FH coupled MDH/diaphorase resazurin fluorescence, 15 min; Potency, µM (highest dose often 79.9 µM), without a hit: at the top dose activity change, negative = inhibition, hits mostly inhibitors; further: potency means the concentration at half of the fitted maximal effect; on the % scale 0 is the no-effect control and ±100 the full control effect; the screen sought activators but most active calls are inhibition curves; nearly all actives have a fitted effect of over 45% in size
Target sequence (P07954 whole entry, looked up): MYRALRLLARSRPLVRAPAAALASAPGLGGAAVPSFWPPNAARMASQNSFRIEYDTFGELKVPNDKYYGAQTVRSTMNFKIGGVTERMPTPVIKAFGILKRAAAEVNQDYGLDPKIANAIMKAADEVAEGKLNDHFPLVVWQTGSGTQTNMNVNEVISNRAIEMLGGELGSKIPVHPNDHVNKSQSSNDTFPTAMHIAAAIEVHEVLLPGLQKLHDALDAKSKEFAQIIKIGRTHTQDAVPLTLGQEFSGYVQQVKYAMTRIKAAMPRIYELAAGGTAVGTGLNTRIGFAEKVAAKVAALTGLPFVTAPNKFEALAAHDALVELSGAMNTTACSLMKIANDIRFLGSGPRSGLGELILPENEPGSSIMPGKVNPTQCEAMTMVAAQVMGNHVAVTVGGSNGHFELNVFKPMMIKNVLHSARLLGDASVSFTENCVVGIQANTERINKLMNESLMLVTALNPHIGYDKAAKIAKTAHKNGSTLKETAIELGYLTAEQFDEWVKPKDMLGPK
B2AR arrestin ag = agonists recruiting beta-arrestin to human beta2-adrenergic receptor. P07550. HTLA Tango cells, beta-arrestin recruitment, luciferase luminescence, 18 h. Potency, µM (top dose mostly 46.1 µM), usual class: activators. 44,000 tested, under 10 active. AID 1347077;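 further: potency means the concentration at half of the fitted maximal effect; 0% = DMSO and full agonism = EC100 isoproterenol or metaproterenol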
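Receptor–beta-arrestin recruitment read by tTA-responsive luciferase: compound titrations (up to 46 µM) incubated 18 h with Tango cells, then luminescent substrate 15 min at room temperature. Concentration-response fits classified by r2, efficacy and activity.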
NTMT1 inh = blocks human N-terminal methyltransferase 1 activity | hit rate 2.5% among 59,000 | AID 1645870 | Q9BV86 | Potency, µM (doses to about 114 µM), inactives show at the highest dose activity change, negative = inhibition, actives largely listed as inhibitors | NTMT1 MTase-Glo SAH luminescence, purified enzyme;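 further: potency means the concentration at half of the fitted maximal effect; plate controls were DMSO vehicle for no effect and no enzyme for full effect; nearly all actives have a fitted effect of over 65% in size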
Target sequence (Q9BV86 whole entry, looked up): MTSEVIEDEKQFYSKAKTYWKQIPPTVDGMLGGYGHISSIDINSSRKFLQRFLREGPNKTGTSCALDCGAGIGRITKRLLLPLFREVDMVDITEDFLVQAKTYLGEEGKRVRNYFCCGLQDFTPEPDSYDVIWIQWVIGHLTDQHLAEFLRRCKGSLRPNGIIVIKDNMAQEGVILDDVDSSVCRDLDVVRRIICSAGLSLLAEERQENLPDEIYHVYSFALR
Starred values were filed as active, the others as inactive; i = inactive; ? = inconclusive; nt = no result shown; ! = a repeat was not active; [ ] = another dose, or the depositor's remark. The list is not random: actives were taken first. Their share in the collection is about 3.7%. Unless noted, the call rests on the fitted dose curve; in most records, active means well fitted curve in the direction sought with a large enough effect; inconclusive means small, poorly fitted or top-dose-only effect, or another doubt; inactive means no such curve, though single readings can be large; an effect the other way counts as inactive or inconclusive.

SMILES	DRV1 agonist	GALK inh	TSG101-PTAP inh	FH mod	B2AR arrestin ag	NTMT1 inh
N#C/C(=C\c1ccc(-c2ccc(C(=O)O)cc2)o1)c1nc2ccccc2[nH]1	8	-2%	i	28µM*	i	45µM*
CC1Oc2cc(cnc2N)-c2c(nn(C)c2C#N)CN(C)C(=O)c2ccc(F)cc21 (centres undefined)	nt	nt	nt	2%	nt	16%
Cc1oc(-c2ccccc2)nc1CCC(=O)c1ccc(CC2SC(=O)NC2=O)cc1 (centres undefined)	74*	nt	nt	-24%[53.3 µM]	nt	35%[57.5 µM]
C=CC(=O)Nc1cccc(Oc2nc(Nc3ccc(N4CCN(C)CC4)cc3)ncc2Cl)c1	nt	nt	nt	-9%	nt	?
OC[C@H]1O[C@@H](n2cnc3c(=S)nc[nH]c32)[C@H](O)[C@@H]1O	-87	nt	nt	4%[53.3 µM]	nt	5.6µM*
Cc1cc(N[S+](=O)([O-])c2ccc(NC(=O)Cc3ccc(C(F)(F)F)c(F)c3)cc2)no1	nt	nt	nt	nt	nt	8%
CCc1nonc1NC(=O)c1oc2ccc(C)cc2c1C	3	7%	i	-16%	i	0%
Cc1ccc(CCNc2ncnc3onc(C)c23)cc1	97*	0%	i	-11%	i	-5%
CN(C)CCOc1ccc(-c2nc(-c3ccc4c(c3)CCC4=NO)c(-c3ccncc3)[nH]2)cc1	nt	nt	nt	5%[53.3 µM]	nt	?
Cc1ccc(NC(=O)Nc2ccc3nc(N4CCN(C)CC4)cc(C)c3c2)cc1F	94*	2%	i	0%	i	-2%
COc1cc(C(=O)NS(=O)(=O)c2ccccc2C)ccc1Cc1cn(C)c2ccc(NC(=O)OC3CCCC3)cc12	46	nt	nt	5%[53.3 µM]	nt	71µM*
CC(C)c1ccc(Nc2cc(C(=O)NCCc3ccccc3)c3ccccc3n2)cc1	85*	0%	i	3%	i	-18%
Cc1ccc(CN2CCc3nc(Nc4ccc5c(c4)OCCO5)ncc3C2)cc1	29	2%	i	-18%	i	3%
Cc1ccc(NS(=O)(=O)c2ccc3c(c2)[C@H]2C=CC[C@H]2[C@@H](c2ccc(F)cc2)N3)cc1C	-19	3%	i	-2%	i	16%
CC1NC(=O)C(Cc2c[nH]c3ccccc23)NC1=O (centres undefined)	nt	nt	nt	5%	nt	12%[57.5 µM]
Cc1oc2ncnc(N3CCOCC3)c2c1C(=O)N(Cc1ccccc1)C(C)C	-13	1%	i	5%	i	?
CCc1ccc(CNC(=O)c2ccc(-c3nc(CS(=O)(=O)c4ccccc4)c(C)o3)cc2)cc1	84*	-3%	i	nt	i	nt
Cc1ccc(OCCn2c(CCNC(=O)c3ccc(C(F)(F)F)cc3)nc3ccccc32)cc1	nt	nt	nt	nt	nt	-8%
COc1ccc(Cl)cc1N=C1NC(=O)CC(C(=O)Nc2ccccc2C(F)(F)F)S1 (centres undefined)	13	0%	i	-20%	i	14%
COc1ccc(NC(=O)c2sc3nc4c(cc3c2N)CN(C(C)C)CC4)c(OC)c1	81*	0%	i	-8%	i	?
Cc1ccc(CN(C(=O)COc2ccc(C(C)C)cc2)C2CCS(=O)(=O)C2)o1 (centres undefined)	61*	1%	i	-20%	i	-23%
COc1ccccc1N1CCN(c2ncnc3c2nc2n3CCCC2)CC1	63*	-1%	i	-10%	i	?
CCOC(=O)c1c(NC(=O)c2cc(Cl)ccc2Cl)sc2c1CCCC2	-4	0%	i	-9%	i	6%
COc1ccc(Cl)cc1NC(=O)COc1cccc2c(=O)n(C)ccc12	-3	-1%	i	21%	i	-6%
COc1cccc(Cn2nc(SC)c(S(=O)(=O)c3ccccc3)c2N(C(C)=O)C(C)=O)c1	?	-4%	i	?	i	2%
SMILES	DRV1 agonist	GALK inh	TSG101-PTAP inh	FH mod	B2AR arrestin ag	NTMT1 inh
CCOC(=O)c1nc(NCc2ccc(Cl)cc2)c2c(C)noc2n1	65*	-1%	i	-6%	i	-5%
COc1ccc(NC(=O)c2c(C)oc3ccc(O)c(CN4CCCC(C)C4)c23)cc1Cl (centres undefined)	-22	1%	i	-19%	i	-6%
O=c1onc2n1-c1cc(Br)ccc1OC2	65*	nt	nt	?	nt	nt
Cc1ccnc(NCc2ccc(O)c3ncccc23)c1	nt	nt	nt	nt	nt	-4%
CCOc1ccc(CCNC(=O)c2cc3sccc3n2Cc2ccccc2)c(F)c1OCC	nt	nt	nt	nt	nt	18%
O=C1NC(=O)/C(=C/c2ccc3c(c2)OC(F)(F)O3)S1	24	nt	nt	?	nt	-1%[57.5 µM]
Cc1ccc(CNC(=O)CN(c2ccc(C)cc2)S(=O)(=O)c2c(C)nn(C)c2C)cc1	-2	9%	i	-22%	i	0%
Cc1ccc(-n2ncc3c(NC4CCCCCC4)ncnc32)cc1	27	-2%	i	-4%	i	-4%
COc1ccc(C(=O)CSc2nc(C)cc(C)c2C(=O)Nc2ccccc2C)cc1	-21	2%	i	-28%	i	2.8µM*
CCc1cccc(NC(=O)Cn2c(=O)n(CC(=O)NCCc3ccccc3)c(=O)c3ccccc32)c1	81*	0%	i	-2%	i	-1%
Cc1coc2cc3oc(=O)c(CCC(=O)N4CCCCC4)c(C)c3cc12	107*	-1%	i	nt	i	nt
Cc1cccc(N2CCN(C(=O)c3c(C)oc4ncnc(N5CCCCC5)c34)CC2)c1C	85*	2%	i	-19%	i	-5%
CC(C)c1ccc(NC(=O)CCNS(=O)(=O)c2cccc3nsnc23)cc1	75*	-2%	i	-5%	i	0%
CC(=O)c1c(C)oc2c1cc(NS(=O)(=O)c1ccc(Br)cc1)c1ccccc12	80*	-1%	i	-14%	i	5%
CN(C(=O)c1cn2c(-c3ccc(C(F)(F)F)cc3)cnc2cn1)c1ccc(C#N)cc1	nt	nt	nt	-1%	nt	-9%
Cc1ccc2cc3cc(C(=O)N4CCN(c5cccc(C(F)(F)F)c5)CC4)sc3nc2c1	4	2%	i	5%	i	13%
CC(=O)N1CCN(c2ccc(O)cc2)CC1	42	nt	nt	?	nt	28µM*
CCOc1cc(F)c(CCNC(=O)c2cc3sccc3n2Cc2ccccc2)cc1OCC	nt	nt	nt	nt	nt	16%
O=C(NCCc1ccccc1)c1c[nH]c2ccc(S(=O)(=O)Nc3ccc(F)cc3F)cc2c1=O	100*	-5%	i	-16%	i	3%
COc1ccc(CNC(=O)c2cn(-c3cccc(OC)c3)c(=O)c3ccccc23)cc1	-19	2%	i	-12%	i	0%
COc1ccc(Nc2ncnc3c2nc2n3CCCC2)cc1Cl	8	-9%	i	-3%	i	?
